Structures are written as SMILES. Records with an inconclusive call do not appear. Where a call stands in place of a potency, no number is given. The source made the active and inactive calls. The call rests on the fitted dose curve; in most records, active means well fitted inhibition curve with a large enough effect; inconclusive means small, poorly fitted or top-dose-only effect; inactive means flat fitted curve, though single readings scatter.
Potency means the concentration at half of the fitted maximal effect.

System in the first assay: not listed separately
The assay can be described thus: qHTS profiling for inhibitors of Plasmodium falciparum proliferation (AID 504749). Further: nearly all actives have a fitted effect of over 60% in size. The following applies: P. falciparum in erythrocytes, SYBR Green DNA, 72 h; parasite line B. A digest of the protocol: (§1)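 Each compound contacts P. falciparum-infected red blood cells for 72 h at 37 C; lysis buffer (Tris, EDTA, saponin, Triton X, SYBR Green I) is added and fluorescence measured next morning; values normalized to controls.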
(qHTS replaces the single test concentration by a dilution series.)
With `CC(=O)[C@]1(O)Cc2c(O)c3c(c(O)c2[C@@H](O[C@H]2C[C@H](N)[C@H](O)[C@H](C)O2)C1)C(=O)c1c(O)cccc1C3=O`, the Potency was 12.6 µM (active). Take `COC(=O)C1=C(C)NC(C)=C(C(=O)OCC(C)C)C1c1ccccc1[N+](=O)[O-]` (stereo not given): the Potency is 10 µM (active). On the same count and under the same terms, the value for `CN(C)c1ccc(C(=C2C=CC(=[N+](C)C)C=C2)c2ccccc2)cc1` was 11.2 µM (active).

For a further assay, the system named is 3D7. The assay is described as above. To be noted: P. falciparum in erythrocytes, SYBR Green DNA, 72 h; series mostly up to 28.7 µM. A digest of the protocol: as §1
Turning to `C[S+](CC[C@H](N)C(=O)O)C[C@H]1O[C@@H](n2cnc3c(N)ncnc32)[C@H](O)[C@@H]1O` (stereo not given in full), the Potency result is “inactive”. Same read-out and setting: the value for `C=CCN1C(=O)C(CC(C)C)NC1=S` (stereo not given) was “inactive”; that for `CN1CCN(c2cc3c(nn2)Oc2ccccc2N3C)CC1` was “inactive”.

Consider `O=C(/C=C/c1ccccc1)NCCO`, for which the Potency result is “inactive”. Still for that read-out and setting: the value for `Cc1[nH]cnc1CN1CCc2c(c3ccccc3n2C)C1=O` was “inactive”.

As to `CC(=O)[C@]1(O)Cc2c(O)c3c(c(O)c2[C@@H](O[C@H]2C[C@H](N)[C@H](O)[C@H](C)O2)C1)C(=O)c1c(O)cccc1C3=O`, the Potency was 3.16 µM (active). On the same count and under the same terms, the value for `Nc1ccc(C(=O)O)c(O)c1` was “inactive”; that for `O=C(O)Cc1ccc(-c2ccccc2)cc1` was “inactive”. Still for that read-out and setting: the value for `COc1cc(/C=C/C(=O)N2CCN(CC(=O)N3CCCC3)CC2)cc(OC)c1OC` was “inactive”.

For `O=C(O)[C@H](O)[C@@H](O)[C@H](O)[C@H](O)CO`, the Potency entry is “inactive”. The same measure, in the same setting: the value for `O=C(O)/C=C/C(O)c1ccc(Cl)cc1` (stereo not given) was “inactive”; that for `O=C(O)COc1ccc(C(=O)c2cccs2)c(Cl)c1Cl` was “inactive”; that for `C=C(Nc1ccc(OCC)cc1)Nc1ccc(OCC)cc1` was “inactive”. On the same count and under the same terms, the value for `Cc1ccc(O)c(-n2nc3ccccc3n2)c1` was “inactive”; that for `CCCCC[C@H](O)/C=C/[C@@H]1[C@@H](C/C=C\CCCC(=O)O)[C@@H](O)C[C@H]1O` was “inactive”; that for `CN1[C@@H]2CC[C@H]1CC(OC(=O)C(CO)c1ccccc1)C2` (stereo not given in full) was “inactive”. Still for that read-out and setting: the value for `CCOc1ccc2nc(S(N)(=O)=O)sc2c1` was “inactive”. Regarding `Oc1c(Br)cc(Br)c2cccnc12`, the Potency entry was “inactive”. The same measure, in the same setting: the value for `Cc1cc(O)c2ccccc2c1O` was 12.6 µM (active); that for `O=C(Nc1ccc(C(=O)O)c(O)c1)c1ccccc1` was “inactive”; that for `Nc1ccc(O)c(C(=O)O)c1` was “inactive”. On the same count and under the same terms, the value for `Clc1ccccc1-c1nc(-c2ccncc2)no1` was “inactive”; that for `Cc1ccccc1CNc1ncnc2c1ncn2C1OC(CO)C(O)C1O` (stereo not given) was “inactive”. The same measure, in the same setting: the value for `Cc1nc2ccccc2n1Cc1ccc(Cl)cc1` was “inactive”. As to `CN(C)c1ccc(C(=C2C=CC(=[N+](C)C)C=C2)c2ccccc2)cc1`, the Potency is 2.24 µM (active). For `CC1(C)C[C@@H]1C(=O)N/C(=C\CCCCSC[C@H](N)C(=O)O)C(=O)O`, the Potency entry is “inactive”. Still for that read-out and setting: the value for `CC(C(=O)O)c1ccc2c(c1)[nH]c1ccc(Cl)cc12` (stereo not given) was “inactive”.

(Values after PubChem BioAssay (NCATS).)
